# System: LOC_OS01G01410-cb001
# Assay: thermal shift delta Tm vs DMSO control; higher = stronger stabilization (binding)
# Settings: 12.5 µM; protein concentration 2 µM
# How it was run: (§1)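 Thermal shift values come from differential scanning fluorimetry on purified rice kinase domains made in E. coli, with melting temperatures obtained from Boltzmann fits. Samples of 19.5 μl held 2 μM kinase, 100 mM potassium phosphate pH 7.5, 150 mM NaCl, 10% glycerol, 5 × SYPRO Orange and compound in DMSO, and were heated from 25°C to 95°C at 0.05°C/s. Each shift is a triplicate mean relative to the DMSO-only protein sample.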
# 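Also: purified Escherichia coli-expressed rice kinase domain construct.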
row,Compound,thermal shift delta Tm
1,CC(C)(O)CC(=O)NCCn1ccc2ncnc(Nc3ccc(Oc4cccc(C(F)(F)F)c4)c(Cl)c3)c21,1.78 °C
2,CCOC(=O)c1cnc2ccc(-c3cncc(NS(=O)(=O)c4ccccc4)c3)cn12,1.19 °C
3,N#Cc1c(NC(=O)c2cccc3ccccc23)sc2c1CCCC2 [JNK Inhibitor IX],0.03 °C
4,CN(C)Cc1cccc(N=C(c2ccccc2)c2c(O)[nH]c3cc(C(=O)N(C)C)ccc23)c1,-0.17 °C
5,O=c1c(-c2ccc(O)cc2)coc2cc(O)cc(O)c12 [Genistein],0.67 °C
6,CCn1c2ccccc2c2cc(Nc3ccnc(NCCCN4CCOCC4)n3)ccc21,-0.05 °C
7,N#CC(=C(/N)Sc1ccccc1N)/C(C#N)=C(\N)Sc1ccccc1N,1.35 °C
8,CCN(CC)CCCC(C)Nc1nc(C)cc(Nc2ccc3nc(C)cc(N)c3c2)n1 (stereo unspecified),1.12 °C
9,c1cn2cc(-c3ccc4cn[nH]c4c3)nc(Nc3ccc(N4CCOCC4)cc3)c2n1 [Entospletinib (GS-9973)],2.35 °C
10,C[C@H]1CNC(=O)c2cnn3ccc(nc23)N[C@H](C)c2cc(F)ccc2O1,-0.06 °C
11,CC(C)c1cnn2c(NCc3ccccc3)cc(NCCCCCCN)nc12,0.34 °C
12,C=CC(=O)Nc1cccc(Nc2nc(Nc3ccc(NC4CN(CCF)C4)cc3OC)ncc2C(F)(F)F)c1,0.5 °C
13,CNC(=O)CN1CCC(Oc2cc3c(Nc4cccc(Cl)c4F)ncnc3cc2OC)CC1 [Sapitinib (AZD8931)],0.6 °C
14,"C=CC(=O)Nc1cccc(Nc2nc(Nc3ccc(N4CCN(C(C)=O)CC4)cc3OC)ncc2C(F)(F)F)c1 [Rociletinib (CO-1686, AVL-301)]",1.11 °C
15,O=C(c1ccc(/C=C/c2n[nH]c3ccccc23)cc1)N1CCNCC1,5.18 °C
16,Cc1ccc(NC(=O)c2ccc(CN3CCN(C)CC3)cc2)cc1Nc1nc(-c2cccnc2)cs1 [Masitinib (AB1010)],1.11 °C
17,N#Cc1c(O)c2c(-c3ccc(-c4ccccc4O)cc3)csc2[nH]c1=O,0.93 °C
18,CN1CC[C@H](c2c(O)cc(O)c3c(=O)cc(-c4ccccc4Cl)oc23)[C@H](O)C1 [Flavopiridol (Alvocidib)],0.72 °C
19,Cc1cnc(Nc2ccc(OCCN3CCCC3)cc2)nc1Nc1cccc(S(=O)(=O)NC(C)(C)C)c1,1.71 °C
20,C[C@@H](Oc1ccc2[nH]nc(/C=C/c3cnn(CCO)c3)c2c1)c1c(Cl)cncc1Cl,5.27 °C
21,Nc1cccc(-c2cc3c(Oc4cccc(O)c4)ncnc3[nH]2)c1,2.64 °C
22,CN1CCC(COc2cnc(-c3cccc(Cn4nc(-c5cccc(C#N)c5)ccc4=O)c3)nc2)CC1,0.33 °C
23,"C[C@H](Nc1ncnc2nc[nH]c12)c1cc2cccc(Cl)c2c(=O)n1-c1ccccc1 [Duvelisib (IPI-145, INK1197)]",-0.46 °C
24,CCCCNc1ncc(C(=O)NCc2ccc(-n3ccnc3)cc2)c(NC2CCC(O)CC2)n1 (stereo unspecified),3.78 °C

# System: LOC_OS01G02750-cb003
# Assay: as above
# Settings: 12.5 µM; protein concentration 2 µM
# How it was run: as §1
row,Compound,thermal shift delta Tm
1,Oc1c2ccccc2c2c3c(cccc13)N=N2,5.55 °C
2,CSc1cccc(Nc2ncc3cc(-c4c(Cl)cccc4Cl)c(=O)n(C)c3n2)c1,0.56 °C
3,COc1cc(Nc2ncc(F)c(Nc3ccc4c(n3)NC(=O)C(C)(C)O4)n2)cc(OC)c1OC [R406 (free base)],1.68 °C
4,Cc1cn(-c2cc(NC(=O)c3ccc(C)c(Nc4nccc(-c5cnccn5)n4)c3)cc(C(F)(F)F)c2)cn1 [Radotinib],1.63 °C
5,CN1CCN(Cc2ccc(-c3cnc4[nH]cc(-c5ccc6[nH]ccc6c5)c4c3)cc2)CC1,5.34 °C
6,CONC(=O)c1ccccc1Nc1cc(Nc2cc(C)nn2C(C)C)ncc1Cl,1.48 °C
7,CNC(=O)c1cc(Oc2ccc(NC(=O)Nc3ccc(Cl)c(C(F)(F)F)c3)c(F)c2)ccn1 [Regorafenib (BAY 73-4506)],0.82 °C
8,c1cc(-c2cnn3cc(-c4ccc(OCCN5CCCCC5)cc4)cnc23)ccn1 [Dorsomorphin 2HCl],10.2 °C
9,CCCCCCCCCC(=O)CC(O)S(=O)(=O)O (stereo unspecified) [Sodium Houttuyfonate],-0.18 °C
10,CC(C)[C@H](CO)Nc1nc(Nc2cccc(Cl)c2)c2ncn(C(C)C)c2n1 [Purvalanol A],3.04 °C
11,COc1ccc(Cl)c(Nc2nc3ccccc3nc2NS(=O)(=O)c2cccc(NC(=O)C(C)(C)N)c2)c1 [Pilaralisib (XL147)],2.16 °C
12,CC(C)Oc1ccc(-c2nn([C@@H](C)c3oc4ccc(F)cc4c(=O)c3-c3cccc(F)c3)c3ncnc(N)c23)cc1F,1.4 °C
13,O=C(/C=C/c1ccc2ccccc2n1)c1ccncc1,-1.2 °C
14,CC(C)(O)CC(=O)NCCn1ccc2ncnc(Nc3ccc(Oc4cccc(C(F)(F)F)c4)c(Cl)c3)c21,3.42 °C
15,CCOC(=O)c1cnc2ccc(-c3cncc(NS(=O)(=O)c4ccccc4)c3)cn12,2.3 °C
16,N#Cc1c(NC(=O)c2cccc3ccccc23)sc2c1CCCC2 [JNK Inhibitor IX],1.54 °C
17,CN(C)Cc1cccc(N=C(c2ccccc2)c2c(O)[nH]c3cc(C(=O)N(C)C)ccc23)c1,0.75 °C
18,O=c1c(-c2ccc(O)cc2)coc2cc(O)cc(O)c12 [Genistein],0.54 °C
19,CCn1c2ccccc2c2cc(Nc3ccnc(NCCCN4CCOCC4)n3)ccc21,-0.06 °C

row,Compound,thermal shift delta Tm
1,N#CC(=C(/N)Sc1ccccc1N)/C(C#N)=C(\N)Sc1ccccc1N,1.84 °C
2,CCN(CC)CCCC(C)Nc1nc(C)cc(Nc2ccc3nc(C)cc(N)c3c2)n1 (stereo unspecified),1.02 °C
3,c1cn2cc(-c3ccc4cn[nH]c4c3)nc(Nc3ccc(N4CCOCC4)cc3)c2n1 [Entospletinib (GS-9973)],3.16 °C
4,C[C@H]1CNC(=O)c2cnn3ccc(nc23)N[C@H](C)c2cc(F)ccc2O1,4.66 °C
5,CC(C)c1cnn2c(NCc3ccccc3)cc(NCCCCCCN)nc12,0.13 °C
6,C=CC(=O)Nc1cccc(Nc2nc(Nc3ccc(NC4CN(CCF)C4)cc3OC)ncc2C(F)(F)F)c1,-0.47 °C
7,CNC(=O)CN1CCC(Oc2cc3c(Nc4cccc(Cl)c4F)ncnc3cc2OC)CC1 [Sapitinib (AZD8931)],0.72 °C
8,"C=CC(=O)Nc1cccc(Nc2nc(Nc3ccc(N4CCN(C(C)=O)CC4)cc3OC)ncc2C(F)(F)F)c1 [Rociletinib (CO-1686, AVL-301)]",-0.18 °C
9,O=C(c1ccc(/C=C/c2n[nH]c3ccccc23)cc1)N1CCNCC1,3.06 °C
10,Cc1ccc(NC(=O)c2ccc(CN3CCN(C)CC3)cc2)cc1Nc1nc(-c2cccnc2)cs1 [Masitinib (AB1010)],0.48 °C
11,N#Cc1c(O)c2c(-c3ccc(-c4ccccc4O)cc3)csc2[nH]c1=O,1.74 °C
12,CN1CC[C@H](c2c(O)cc(O)c3c(=O)cc(-c4ccccc4Cl)oc23)[C@H](O)C1 [Flavopiridol (Alvocidib)],0.39 °C
13,Cc1cnc(Nc2ccc(OCCN3CCCC3)cc2)nc1Nc1cccc(S(=O)(=O)NC(C)(C)C)c1,0.69 °C
14,C[C@@H](Oc1ccc2[nH]nc(/C=C/c3cnn(CCO)c3)c2c1)c1c(Cl)cncc1Cl,7.14 °C
15,Nc1cccc(-c2cc3c(Oc4cccc(O)c4)ncnc3[nH]2)c1,1.81 °C
16,CN1CCC(COc2cnc(-c3cccc(Cn4nc(-c5cccc(C#N)c5)ccc4=O)c3)nc2)CC1,0.27 °C
17,"C[C@H](Nc1ncnc2nc[nH]c12)c1cc2cccc(Cl)c2c(=O)n1-c1ccccc1 [Duvelisib (IPI-145, INK1197)]",0.34 °C
18,CCCCNc1ncc(C(=O)NCc2ccc(-n3ccnc3)cc2)c(NC2CCC(O)CC2)n1 (stereo unspecified),2.44 °C

# Reference: the supplement of paper PMC9694430
